According to PubChem BioAssay (NCI):
Compounds without any hit were thinned out: in the full panel of roughly 79,000, 15% have a hit. Values without a mark were called inactive. The source made the active and inactive calls. Rule as the data show it: active = growth inhibition above about 70%; inactive = the rest.

Columns and labels:
[1] = NCI Yeast Anticancer Drug Screen. Data for the rad52 strain (AID 147);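 also: 0% = growth of vehicle-treated control cultures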; conditions: S. cerevisiae rad52 mutant growth inhibition, active compounds read high
Outline: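 Screen used a yeast mutant impaired in DNA repair. After compound exposure, growth was measured. Values reflect inhibition compared with vehicle-treated cells.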

[2] = NCI Yeast Anticancer Drug Screen. Data for the wt1 strain (AID 149);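 also: 0% = growth of vehicle-treated wt1 cultures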; conditions: S. cerevisiae wt1 strain (SPY 50644) growth inhibition, active compounds read high
Outline: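 Growth inhibition read against vehicle controls after compound exposure of the wt1 yeast strain.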

[3] = NCI Yeast Anticancer Drug Screen. Data for the mgt1 strain (AID 153); conditions: S. cerevisiae mgt1 mutant growth inhibition, active compounds read high
Outline: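 Genetically defined yeast (mgt1) treated with compound; inhibition of growth expressed against vehicle-treated controls.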

[4] = NCI Yeast Anticancer Drug Screen. Data for the rad50 strain (AID 155);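 also: 0% = growth of vehicle-only cultures of the same strain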; conditions: S. cerevisiae rad50 strain growth inhibition, active compounds read high
Outline: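 Readout: growth inhibition relative to vehicle-treated cultures. Compound exposure was carried out in a genetically defined yeast strain deficient in DNA damage repair.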

[5] = NCI Yeast Anticancer Drug Screen. Data for the mec2-1 strain (AID 157); conditions: S. cerevisiae mec2-1 strain, active compounds read high
Outline: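 Readout is yeast growth inhibition, normalised to vehicle-treated controls, in the mec2-1 strain exposed to compound.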

[6] = NCI Yeast Anticancer Drug Screen. Data for the rad14 strain (AID 159);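 also: 0% = growth of vehicle-treated control cultures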; conditions: S. cerevisiae rad14 strain growth inhibition, active compounds read high
Outline: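 Growth inhibition vs vehicle controls; genetically altered yeast strain (DNA damage repair defect) treated with test compounds.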

[7] = NCI Yeast Anticancer Drug Screen. Data for the sgs1 mgt1 strain (AID 161);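 also: 0% = growth of cultures given vehicle only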; conditions: S. cerevisiae sgs1 mgt1 strain, active compounds read high
Outline: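 Yeast cells carrying a defined DNA-repair defect were exposed to test compounds. Growth inhibition was measured relative to vehicle-treated controls.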

[8] = NCI Yeast Anticancer Drug Screen. Data for the CLN2oe strain (AID 163);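 also: 0% = growth of vehicle-only control cultures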; conditions: S. cerevisiae CLN2oe strain, active compounds read high
Outline: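 Values reflect how much compound exposure reduced yeast growth, referenced to vehicle-exposed cells. Assay organism is a strain with a defined genetic change affecting cell-cycle control.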

[9] = NCI Yeast Anticancer Drug Screen. Data for the cln2 rad14 strain (AID 165);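 also: 0% = growth equal to vehicle treated cultures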; conditions: S. cerevisiae cln2 rad14 strain, active compounds read high
Outline: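 Relative to vehicle controls, growth inhibition of compound-treated cln2 rad14 yeast was recorded.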

[10] = NCI Yeast Anticancer Drug Screen. Data for the bub3 strain (AID 167); conditions: S. cerevisiae bub3 mutant strain, active compounds read high
Outline: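 Readout: yeast growth inhibition, expressed relative to vehicle-only wells. The test organism is a mutant strain from a panel with lesions in DNA repair or checkpoint genes.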

[11] = NCI Yeast Anticancer Drug Screen. Data for the wt2 strain (AID 169);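 also: 0% = growth of vehicle-treated yeast cultures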; conditions: S. cerevisiae wt2 strain growth inhibition, active compounds read high
Outline: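 Values express reduction in yeast growth under compound treatment, referenced to vehicle-treated cells.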

[12] = NCI Yeast Anticancer Drug Screen. Data for the mlh1 strain (AID 171);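 also: 0% = growth of vehicle-treated control cultures of the same strain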; conditions: S. cerevisiae mlh1 strain growth inhibition, active compounds read high
Outline: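 Steps: expose the defined-mutant yeast strain to compound; expose a parallel culture to vehicle; measure growth; express compound effect as inhibition relative to the vehicle culture.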

[13] = NCI Yeast Anticancer Drug Screen. Data for the sgs1 strain (AID 173);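 also: 0% = growth of vehicle-only control cultures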; conditions: S. cerevisiae sgs1 mutant, active compounds read high
Outline: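 Treat defined-mutant yeast with compound; measure growth; calculate inhibition relative to vehicle-treated cells.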

[14] = NCI Yeast Anticancer Drug Screen. Data for the mlh1 rad18 strain (AID 175); conditions: S. cerevisiae mlh1 rad18 strain growth inhibition, active compounds read high
Outline: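 Test agents were incubated with a yeast strain of defined genotype (DNA damage repair defect). Inhibition of growth was derived by comparison with vehicle-exposed cultures.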

[15] = NCI Yeast Anticancer Drug Screen. Data for the rad18 strain (AID 177); conditions: S. cerevisiae rad18 mutant growth inhibition, active compounds read high
Outline: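 A genetically defined yeast mutant impaired in DNA damage repair was treated with test compounds, then its growth was measured against cultures receiving vehicle alone.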

[16] = at 5.0 µM (retest, dose inferred, filed as 0.5)
[17] = at 50.0 µM (retest, dose inferred, filed as 5.0)

CN(C)CC1=Nc2cccc3cccc(c23)N1
growth inhibition ([1]; at 1.2 µM): -4% | growth inhibition ([1]; at 3.7 µM): -6% | growth inhibition ([1]; at 11.0 µM): -10% | growth inhibition ([1]; at 33.0 µM): 2% | growth inhibition ([1]; at 100.0 µM): 60% | growth inhibition ([2]; at 1.2 µM): 2% | growth inhibition ([2]; at 3.7 µM): -5% | growth inhibition ([2]; at 11.0 µM): -6% | growth inhibition ([2]; at 33.0 µM): -4% | growth inhibition ([2]; at 100.0 µM): 21% | growth inhibition ([3]; at 1.2 µM): -9% | growth inhibition ([3]; at 3.7 µM): -1% | growth inhibition ([3]; at 11.0 µM): -7% | growth inhibition ([3]; at 33.0 µM): 9% | growth inhibition ([3]; at 100.0 µM): 87% (active) | growth inhibition ([4]; at 1.2 µM): -7% | growth inhibition ([4]; at 3.7 µM): 1% | growth inhibition [4, 16]: -17% | growth inhibition ([4]; at 11.0 µM): 4% | growth inhibition ([4]; at 33.0 µM): 51% | growth inhibition [4, 17]: 30% | growth inhibition ([4]; at 50.0 µM): 90.8% (active) | growth inhibition ([4]; at 100.0 µM): 79% (active) | growth inhibition ([5]; at 1.2 µM): -3% | growth inhibition ([5]; at 3.7 µM): -3% | growth inhibition [5, 16]: -12% | growth inhibition ([5]; at 11.0 µM): -5% | growth inhibition ([5]; at 33.0 µM): 3% | growth inhibition [5, 17]: 17% | growth inhibition ([5]; at 50.0 µM): 87.4% (active) | growth inhibition ([5]; at 100.0 µM): 85% (active) | growth inhibition ([6]; at 1.2 µM): -2% | growth inhibition ([6]; at 3.7 µM): 0% | growth inhibition ([6]; at 11.0 µM): 1% | growth inhibition ([6]; at 33.0 µM): 51% | growth inhibition ([6]; at 100.0 µM): 88% (active) | growth inhibition [7, 16]: -21% | growth inhibition [7, 17]: 41% | growth inhibition ([7]; at 50.0 µM): 88.6% (active) | growth inhibition ([8]; at 1.2 µM): -4% | growth inhibition ([8]; at 3.7 µM): -8% | growth inhibition ([8]; at 11.0 µM): 5% | growth inhibition ([8]; at 33.0 µM): 3% | growth inhibition ([8]; at 100.0 µM): 61% | growth inhibition [9, 16]: -39% | growth inhibition [9, 17]: -16% | growth inhibition ([9]; at 50.0 µM): 6.8% | growth inhibition ([10]; at 1.2 µM): -5% | growth inhibition ([10]; at 3.7 µM): -4% | growth inhibition [10, 16]: -26% | growth inhibition ([10]; at 11.0 µM): -3% | growth inhibition ([10]; at 33.0 µM): 17% | growth inhibition [10, 17]: 58% | growth inhibition ([10]; at 50.0 µM): 90% (active) | growth inhibition ([10]; at 100.0 µM): 85% (active) | growth inhibition ([11]; at 1.2 µM): -2% | growth inhibition ([11]; at 3.7 µM): -5% | growth inhibition ([11]; at 11.0 µM): -6% | growth inhibition ([11]; at 33.0 µM): 10% | growth inhibition ([11]; at 100.0 µM): 64% | growth inhibition ([12]; at 1.2 µM): 0% | growth inhibition ([12]; at 3.7 µM): -12% | growth inhibition ([12]; at 11.0 µM): -5% | growth inhibition ([12]; at 33.0 µM): 24% | growth inhibition ([12]; at 100.0 µM): 87% (active) | growth inhibition ([13]; at 1.2 µM): -1% | growth inhibition ([13]; at 3.7 µM): -5% | growth inhibition ([13]; at 11.0 µM): -5% | growth inhibition ([13]; at 33.0 µM): 7% | growth inhibition ([13]; at 100.0 µM): 68% | growth inhibition [14, 16]: -32% | growth inhibition [14, 17]: 46% | growth inhibition ([14]; at 50.0 µM): 90.2% (active) | growth inhibition ([15]; at 1.2 µM): -3% | growth inhibition ([15]; at 3.7 µM): -20% | growth inhibition ([15]; at 11.0 µM): -14% | growth inhibition ([15]; at 33.0 µM): 1% | growth inhibition ([15]; at 100.0 µM): 70% (active)

O=C(C#Cc1ccccc1)/C=C/c1ccccc1
growth inhibition ([1]; at 1.2 µM): 4% | growth inhibition ([1]; at 3.7 µM): 3% | growth inhibition ([1]; at 11.0 µM): 29% | growth inhibition ([1]; at 33.0 µM): 78% (active) | growth inhibition ([1]; at 100.0 µM): 95% (active) | growth inhibition ([2]; at 1.2 µM): -6% | growth inhibition ([2]; at 3.7 µM): -9% | growth inhibition ([2]; at 11.0 µM): 10% | growth inhibition ([2]; at 33.0 µM): 51% | growth inhibition ([2]; at 100.0 µM): 96% (active) | growth inhibition ([3]; at 1.2 µM): 0% | growth inhibition ([3]; at 3.7 µM): -5% | growth inhibition ([3]; at 11.0 µM): 3% | growth inhibition ([3]; at 33.0 µM): 28% | growth inhibition ([3]; at 100.0 µM): 96% (active) | growth inhibition ([4]; at 1.2 µM): -6% | growth inhibition ([4]; at 3.7 µM): -8% | growth inhibition [4, 16]: -136% | growth inhibition ([4]; at 11.0 µM): 8% | growth inhibition ([4]; at 33.0 µM): 82% (active) | growth inhibition [4, 17]: 72% (active) | growth inhibition ([4]; at 50.0 µM): 99% (active) | growth inhibition ([4]; at 100.0 µM): 94% (active) | growth inhibition ([5]; at 1.2 µM): 0% | growth inhibition ([5]; at 3.7 µM): 2% | growth inhibition [5, 16]: -43% | growth inhibition ([5]; at 11.0 µM): 4% | growth inhibition ([5]; at 33.0 µM): 16% | growth inhibition [5, 17]: 10% | growth inhibition ([5]; at 50.0 µM): 77.3% (active) | growth inhibition ([5]; at 100.0 µM): 96% (active) | growth inhibition ([6]; at 1.2 µM): -1% | growth inhibition ([6]; at 3.7 µM): 12% | growth inhibition ([6]; at 11.0 µM): 10% | growth inhibition ([6]; at 33.0 µM): 82% (active) | growth inhibition ([6]; at 100.0 µM): 96% (active) | growth inhibition [7, 16]: -53% | growth inhibition [7, 17]: 79% (active) | growth inhibition ([7]; at 50.0 µM): 70.2% (active) | growth inhibition ([8]; at 1.2 µM): -7% | growth inhibition ([8]; at 3.7 µM): -7% | growth inhibition ([8]; at 11.0 µM): -2% | growth inhibition ([8]; at 33.0 µM): 14% | growth inhibition ([8]; at 100.0 µM): 93% (active) | growth inhibition [9, 16]: -46% | growth inhibition [9, 17]: -23% | growth inhibition ([9]; at 50.0 µM): 87.7% (active) | growth inhibition ([10]; at 1.2 µM): -2% | growth inhibition ([10]; at 3.7 µM): -1% | growth inhibition [10, 16]: -65% | growth inhibition ([10]; at 11.0 µM): 7% | growth inhibition ([10]; at 33.0 µM): 78% (active) | growth inhibition [10, 17]: 53% | growth inhibition ([10]; at 50.0 µM): 79.7% (active) | growth inhibition ([10]; at 100.0 µM): 96% (active) | growth inhibition ([11]; at 1.2 µM): -21% | growth inhibition ([11]; at 3.7 µM): -5% | growth inhibition ([11]; at 11.0 µM): 13% | growth inhibition ([11]; at 33.0 µM): 91% (active) | growth inhibition ([11]; at 100.0 µM): 97% (active) | growth inhibition ([12]; at 1.2 µM): -9% | growth inhibition ([12]; at 3.7 µM): -2% | growth inhibition ([12]; at 11.0 µM): -3% | growth inhibition ([12]; at 33.0 µM): 49% | growth inhibition ([12]; at 100.0 µM): 96% (active) | growth inhibition ([13]; at 1.2 µM): -4% | growth inhibition ([13]; at 3.7 µM): 2% | growth inhibition ([13]; at 11.0 µM): 24% | growth inhibition ([13]; at 33.0 µM): 97% (active) | growth inhibition ([13]; at 100.0 µM): 95% (active) | growth inhibition [14, 16]: -140% | growth inhibition [14, 17]: 72% (active) | growth inhibition ([14]; at 50.0 µM): 77% (active) | growth inhibition ([15]; at 1.2 µM): -5% | growth inhibition ([15]; at 3.7 µM): 4% | growth inhibition ([15]; at 11.0 µM): 13% | growth inhibition ([15]; at 33.0 µM): 81% (active) | growth inhibition ([15]; at 100.0 µM): 95% (active)
